What all share (assay): DAPPL (digital affinity profiling via proximity ligation, sequencing); 10 mM Tris-HCl pH 7.5, 50 mM NaCl, 1 mM DTT, 4% glycerol, room temperature, 30 min; GST-TFs on glutathione beads, 16-mer random dsDNA library, 0.1% formaldehyde crosslink after washing; high values mean tight binding
For assay [1], the target named is T1, FEV (Homo sapiens, UniProt Q99581 1-238).
T1 sequence: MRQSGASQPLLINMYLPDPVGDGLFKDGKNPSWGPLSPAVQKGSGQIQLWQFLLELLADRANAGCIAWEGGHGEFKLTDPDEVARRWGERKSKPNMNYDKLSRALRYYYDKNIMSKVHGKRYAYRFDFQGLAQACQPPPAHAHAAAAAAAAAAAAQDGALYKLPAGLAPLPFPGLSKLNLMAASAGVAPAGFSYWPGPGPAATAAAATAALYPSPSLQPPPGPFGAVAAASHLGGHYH
The conditions noted are these: protein: recombinant; tags: N-terminal GST; dsDNA, one strand shown. In short, it runs like this: (§1)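 Beads coated with glutathione captured GST-fused human transcription factors that had been expressed in yeast, and the factors were then given DNA barcodes and pooled with a tag-only sample. The pools were incubated with 200 nmole of a random double-stranded 16-mer DNA library in Tris/NaCl/DTT/glycerol buffer for 30 min at room temperature, washed, crosslinked with 0.1% formaldehyde and proximity-ligated with BsaI/T4 ligase at 37 °C for 1 h. PCR amplification and Illumina NextSeq500 sequencing came last. Binding signal is each hexamer's read frequency for a factor divided by its frequency for the tag-only sample.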

Assay [2] addresses ETV5 (Homo sapiens, UniProt P41161 1-510). The conditions noted are these: protein: recombinant; tags: N-terminal GST; dsDNA, one strand shown. In short, it runs like this:
as §1

In assay [3] the target is HSF1 (Homo sapiens, UniProt Q00613 1-529). The conditions noted are these: protein: recombinant; tags: N-terminal GST; chain copies: 3; dsDNA, one strand shown. In short, it runs like this:
as §1

The target of assay [4] is T2, SPIC (Homo sapiens, UniProt Q8N5J4 1-248).
T2 sequence: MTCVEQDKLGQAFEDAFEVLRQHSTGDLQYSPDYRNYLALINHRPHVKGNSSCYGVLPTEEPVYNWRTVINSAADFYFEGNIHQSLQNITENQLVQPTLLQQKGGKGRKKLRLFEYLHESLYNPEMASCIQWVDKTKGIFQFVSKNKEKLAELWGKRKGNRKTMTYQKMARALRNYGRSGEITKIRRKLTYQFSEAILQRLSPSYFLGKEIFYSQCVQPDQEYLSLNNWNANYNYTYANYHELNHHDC
The conditions noted are these: protein: recombinant; tags: N-terminal GST; dsDNA, one strand shown. In short, it runs like this:
as §1

The target in assay [5] is ELF4 (Homo sapiens, UniProt Q99607 1-663). As to conditions: protein: recombinant; tags: N-terminal GST; dsDNA, one strand shown. In short, it runs like this: as §1
Chain of ELF4 (Q99607 whole entry): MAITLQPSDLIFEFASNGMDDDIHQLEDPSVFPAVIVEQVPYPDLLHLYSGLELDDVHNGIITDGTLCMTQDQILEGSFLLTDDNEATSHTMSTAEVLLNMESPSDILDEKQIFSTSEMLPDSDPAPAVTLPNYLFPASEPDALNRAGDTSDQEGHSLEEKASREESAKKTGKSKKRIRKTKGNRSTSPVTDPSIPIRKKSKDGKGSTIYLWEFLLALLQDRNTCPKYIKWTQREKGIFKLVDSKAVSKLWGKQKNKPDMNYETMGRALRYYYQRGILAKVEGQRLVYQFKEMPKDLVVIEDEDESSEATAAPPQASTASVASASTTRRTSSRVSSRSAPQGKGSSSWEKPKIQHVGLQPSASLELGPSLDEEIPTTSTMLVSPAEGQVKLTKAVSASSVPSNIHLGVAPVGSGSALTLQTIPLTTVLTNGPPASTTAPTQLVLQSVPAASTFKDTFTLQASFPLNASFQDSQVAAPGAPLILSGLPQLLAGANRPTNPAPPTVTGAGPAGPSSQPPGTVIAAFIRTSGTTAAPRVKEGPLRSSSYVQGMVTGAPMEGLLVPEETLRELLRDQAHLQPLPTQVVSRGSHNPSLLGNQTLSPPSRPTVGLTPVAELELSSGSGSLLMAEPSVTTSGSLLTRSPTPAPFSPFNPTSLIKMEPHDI
The target in assay [6] is T3, ELK4 (Homo sapiens, UniProt P28324-2 1-405).
T3 sequence: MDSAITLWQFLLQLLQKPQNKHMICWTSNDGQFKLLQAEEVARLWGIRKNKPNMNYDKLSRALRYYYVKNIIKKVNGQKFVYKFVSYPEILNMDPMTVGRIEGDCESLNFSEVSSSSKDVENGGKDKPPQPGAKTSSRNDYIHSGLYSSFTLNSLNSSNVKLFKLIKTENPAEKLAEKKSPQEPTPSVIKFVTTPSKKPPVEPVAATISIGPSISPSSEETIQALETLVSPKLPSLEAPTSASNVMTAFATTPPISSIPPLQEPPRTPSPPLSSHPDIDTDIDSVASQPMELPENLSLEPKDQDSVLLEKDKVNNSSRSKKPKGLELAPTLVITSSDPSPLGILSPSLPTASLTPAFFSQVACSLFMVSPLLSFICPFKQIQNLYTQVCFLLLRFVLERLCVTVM
The conditions noted are these: protein: recombinant; tags: N-terminal GST; dsDNA, one strand shown. In short, it runs like this: as §1

The target in assay [7] is T4, ETV2 (Homo sapiens, UniProt O00321 1-342).
T4 sequence: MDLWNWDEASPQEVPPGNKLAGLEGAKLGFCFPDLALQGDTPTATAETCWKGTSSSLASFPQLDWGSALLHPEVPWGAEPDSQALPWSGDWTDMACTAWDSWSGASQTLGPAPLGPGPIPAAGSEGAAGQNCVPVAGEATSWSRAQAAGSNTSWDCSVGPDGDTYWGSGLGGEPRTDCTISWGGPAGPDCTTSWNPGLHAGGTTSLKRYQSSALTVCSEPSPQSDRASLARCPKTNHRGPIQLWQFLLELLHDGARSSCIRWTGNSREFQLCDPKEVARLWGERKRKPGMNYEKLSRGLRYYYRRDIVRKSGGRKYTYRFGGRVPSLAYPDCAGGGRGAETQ
The conditions noted are these: protein: recombinant; tags: N-terminal GST; dsDNA, one strand shown. In short, it runs like this:
as §1

In assay [8] the target is T5, ELF3 (Homo sapiens, UniProt P78545 1-371).
T5 sequence: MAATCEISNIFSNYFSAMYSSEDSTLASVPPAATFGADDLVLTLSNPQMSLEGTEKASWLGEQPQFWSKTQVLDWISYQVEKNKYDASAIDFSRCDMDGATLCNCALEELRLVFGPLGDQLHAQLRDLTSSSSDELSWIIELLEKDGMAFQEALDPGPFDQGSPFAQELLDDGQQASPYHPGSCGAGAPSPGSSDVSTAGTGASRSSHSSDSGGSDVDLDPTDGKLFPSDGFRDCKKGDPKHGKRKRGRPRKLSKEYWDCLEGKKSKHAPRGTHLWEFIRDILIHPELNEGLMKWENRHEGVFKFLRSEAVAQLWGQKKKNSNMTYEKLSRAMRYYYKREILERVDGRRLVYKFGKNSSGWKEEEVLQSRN
As to conditions: protein: recombinant; tags: N-terminal GST; dsDNA, one strand shown. In short, it runs like this: as §1

In assay [9] the target is CRX (Homo sapiens, UniProt O43186 1-299). As to conditions: protein: recombinant; tags: N-terminal GST; dsDNA, one strand shown. In short, it runs like this:
as §1

Assay [10] concerns the target ETV1 (Homo sapiens, UniProt P50549 1-477). The conditions noted are these: protein: recombinant; tags: N-terminal GST; dsDNA, one strand shown. In short, it runs like this:
as §1

Assay [11] concerns the target T6, ERF (Homo sapiens, UniProt P50548 1-548).
T6 sequence: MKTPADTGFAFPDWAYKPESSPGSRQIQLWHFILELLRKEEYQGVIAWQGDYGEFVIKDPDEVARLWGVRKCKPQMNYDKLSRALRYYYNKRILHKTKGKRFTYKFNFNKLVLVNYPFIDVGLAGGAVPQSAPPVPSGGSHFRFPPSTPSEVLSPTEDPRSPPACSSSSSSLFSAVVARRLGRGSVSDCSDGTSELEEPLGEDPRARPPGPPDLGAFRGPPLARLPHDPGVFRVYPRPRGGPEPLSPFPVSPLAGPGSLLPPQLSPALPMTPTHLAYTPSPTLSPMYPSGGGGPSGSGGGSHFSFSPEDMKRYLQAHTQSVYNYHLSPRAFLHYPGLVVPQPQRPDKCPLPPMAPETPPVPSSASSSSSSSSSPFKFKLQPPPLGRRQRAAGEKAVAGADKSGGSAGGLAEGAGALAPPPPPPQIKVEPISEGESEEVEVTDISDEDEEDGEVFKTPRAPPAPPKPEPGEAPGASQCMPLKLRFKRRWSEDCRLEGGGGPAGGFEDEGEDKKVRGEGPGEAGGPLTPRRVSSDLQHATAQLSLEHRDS
The conditions noted are these: protein: recombinant; tags: N-terminal GST; dsDNA, one strand shown. In short, it runs like this:
as §1

Assay [12] has as its target T7, ETV3L (Homo sapiens, UniProt Q6ZN32 1-361).
T7 sequence: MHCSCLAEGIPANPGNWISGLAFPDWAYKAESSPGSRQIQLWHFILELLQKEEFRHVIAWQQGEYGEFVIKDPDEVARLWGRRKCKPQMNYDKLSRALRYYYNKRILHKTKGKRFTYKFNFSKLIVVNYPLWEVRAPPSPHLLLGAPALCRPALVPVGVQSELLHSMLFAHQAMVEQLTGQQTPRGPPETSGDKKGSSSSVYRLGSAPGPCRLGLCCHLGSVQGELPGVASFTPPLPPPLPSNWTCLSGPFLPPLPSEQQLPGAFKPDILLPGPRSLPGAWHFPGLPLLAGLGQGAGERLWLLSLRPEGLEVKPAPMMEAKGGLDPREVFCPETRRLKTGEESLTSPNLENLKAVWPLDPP
The conditions noted are these: protein: recombinant; tags: N-terminal GST; dsDNA, one strand shown. In short, it runs like this: as §1

Assay [13] deals with T8, ETS2 (Homo sapiens, UniProt P15036 1-469).
T8 sequence: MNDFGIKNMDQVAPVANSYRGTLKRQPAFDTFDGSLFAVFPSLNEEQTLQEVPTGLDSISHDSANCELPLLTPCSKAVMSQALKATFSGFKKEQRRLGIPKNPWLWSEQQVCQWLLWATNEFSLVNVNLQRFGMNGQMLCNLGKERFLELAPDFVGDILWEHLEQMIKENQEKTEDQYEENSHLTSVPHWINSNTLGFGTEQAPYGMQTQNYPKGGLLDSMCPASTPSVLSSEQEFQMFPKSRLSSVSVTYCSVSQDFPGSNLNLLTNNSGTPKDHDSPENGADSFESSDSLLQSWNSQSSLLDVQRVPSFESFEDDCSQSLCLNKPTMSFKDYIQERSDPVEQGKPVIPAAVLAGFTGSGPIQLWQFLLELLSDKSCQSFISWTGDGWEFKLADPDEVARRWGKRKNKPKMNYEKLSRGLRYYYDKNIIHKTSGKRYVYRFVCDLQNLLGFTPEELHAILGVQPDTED
The conditions noted are these: protein: recombinant; tags: N-terminal GST; dsDNA, one strand shown. In short, it runs like this: as §1

Assay [14] concerns the target T9, SPDEF (Homo sapiens, UniProt O95238 1-335).
T9 sequence: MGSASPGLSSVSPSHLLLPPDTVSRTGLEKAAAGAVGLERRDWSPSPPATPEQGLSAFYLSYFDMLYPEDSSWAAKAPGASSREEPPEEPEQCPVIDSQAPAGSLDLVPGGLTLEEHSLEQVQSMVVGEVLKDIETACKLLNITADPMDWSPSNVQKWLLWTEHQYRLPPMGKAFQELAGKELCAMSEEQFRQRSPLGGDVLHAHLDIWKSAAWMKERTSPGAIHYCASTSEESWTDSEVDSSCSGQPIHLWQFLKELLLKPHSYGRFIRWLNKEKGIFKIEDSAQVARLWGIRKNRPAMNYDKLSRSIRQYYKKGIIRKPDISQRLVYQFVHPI
The conditions noted are these: protein: recombinant; tags: N-terminal GST; dsDNA, one strand shown. In short, it runs like this:
as §1

Assay [15] has as its target T10, ETV7 (Homo sapiens, UniProt Q9Y603 1-341).
T10 sequence: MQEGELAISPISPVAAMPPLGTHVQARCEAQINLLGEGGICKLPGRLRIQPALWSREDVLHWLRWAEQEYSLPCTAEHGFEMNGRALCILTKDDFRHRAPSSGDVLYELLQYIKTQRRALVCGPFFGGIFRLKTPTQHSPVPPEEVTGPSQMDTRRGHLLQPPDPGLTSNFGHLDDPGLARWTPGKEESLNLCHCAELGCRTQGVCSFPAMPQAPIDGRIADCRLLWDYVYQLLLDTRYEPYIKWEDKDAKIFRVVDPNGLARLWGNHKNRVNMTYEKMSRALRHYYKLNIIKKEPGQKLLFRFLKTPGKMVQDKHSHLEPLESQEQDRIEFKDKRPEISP
The conditions noted are these: protein: recombinant; tags: N-terminal GST; dsDNA, one strand shown. In short, it runs like this: as §1

Assay [16] deals with T11, ELF5 (Homo sapiens, UniProt Q9UKW6-2 1-255).
T11 sequence: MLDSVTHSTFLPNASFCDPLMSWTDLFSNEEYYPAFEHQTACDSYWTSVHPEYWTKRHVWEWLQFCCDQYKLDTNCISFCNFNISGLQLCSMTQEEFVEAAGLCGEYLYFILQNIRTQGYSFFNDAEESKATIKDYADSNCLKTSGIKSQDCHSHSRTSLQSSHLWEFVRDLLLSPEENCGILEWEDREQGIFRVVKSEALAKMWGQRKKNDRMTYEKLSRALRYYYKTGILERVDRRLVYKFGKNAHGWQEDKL
As to conditions: protein: recombinant; tags: N-terminal GST; dsDNA, one strand shown. In short, it runs like this: as §1

Assay [17] has as its target T12, ETV3 (Homo sapiens, UniProt P41162-2 1-143).
T12 sequence: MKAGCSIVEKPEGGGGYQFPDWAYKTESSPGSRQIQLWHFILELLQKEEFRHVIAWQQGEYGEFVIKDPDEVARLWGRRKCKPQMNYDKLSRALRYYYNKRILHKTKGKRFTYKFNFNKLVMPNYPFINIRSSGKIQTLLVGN
The conditions noted are these: protein: recombinant; tags: N-terminal GST; dsDNA, one strand shown. In short, it runs like this: as §1

Assay [18] addresses ETV6 (Homo sapiens, UniProt P41212 1-452). The conditions noted are these: protein: recombinant; tags: N-terminal GST; dsDNA, one strand shown. In short, it runs like this:
as §1

Chain of CRX (O43186 whole entry): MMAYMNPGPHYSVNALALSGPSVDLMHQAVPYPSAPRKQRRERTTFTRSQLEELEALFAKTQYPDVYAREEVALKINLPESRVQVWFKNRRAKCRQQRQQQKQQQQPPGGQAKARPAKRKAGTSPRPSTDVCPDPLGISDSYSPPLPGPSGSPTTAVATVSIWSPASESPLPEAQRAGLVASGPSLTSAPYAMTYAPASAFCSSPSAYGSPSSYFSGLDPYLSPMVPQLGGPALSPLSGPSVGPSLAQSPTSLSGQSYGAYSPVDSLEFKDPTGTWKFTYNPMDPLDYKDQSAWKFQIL
Chain of ETV5 (P41161 whole entry): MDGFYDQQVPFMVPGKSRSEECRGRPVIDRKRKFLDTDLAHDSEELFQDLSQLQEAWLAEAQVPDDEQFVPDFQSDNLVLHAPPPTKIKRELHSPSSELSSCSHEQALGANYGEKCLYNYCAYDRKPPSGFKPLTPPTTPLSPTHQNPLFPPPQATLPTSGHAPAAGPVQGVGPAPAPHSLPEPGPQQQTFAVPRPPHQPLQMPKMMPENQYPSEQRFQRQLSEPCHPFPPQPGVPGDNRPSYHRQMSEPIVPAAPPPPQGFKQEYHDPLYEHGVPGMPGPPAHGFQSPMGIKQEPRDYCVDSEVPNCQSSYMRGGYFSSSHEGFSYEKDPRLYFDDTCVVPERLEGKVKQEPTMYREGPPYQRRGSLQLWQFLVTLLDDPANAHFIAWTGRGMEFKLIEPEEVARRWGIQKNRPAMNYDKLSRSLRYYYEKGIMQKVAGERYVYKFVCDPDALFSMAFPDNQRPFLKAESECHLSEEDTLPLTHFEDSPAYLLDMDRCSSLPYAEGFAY
Chain of ETV6 (P41212 whole entry): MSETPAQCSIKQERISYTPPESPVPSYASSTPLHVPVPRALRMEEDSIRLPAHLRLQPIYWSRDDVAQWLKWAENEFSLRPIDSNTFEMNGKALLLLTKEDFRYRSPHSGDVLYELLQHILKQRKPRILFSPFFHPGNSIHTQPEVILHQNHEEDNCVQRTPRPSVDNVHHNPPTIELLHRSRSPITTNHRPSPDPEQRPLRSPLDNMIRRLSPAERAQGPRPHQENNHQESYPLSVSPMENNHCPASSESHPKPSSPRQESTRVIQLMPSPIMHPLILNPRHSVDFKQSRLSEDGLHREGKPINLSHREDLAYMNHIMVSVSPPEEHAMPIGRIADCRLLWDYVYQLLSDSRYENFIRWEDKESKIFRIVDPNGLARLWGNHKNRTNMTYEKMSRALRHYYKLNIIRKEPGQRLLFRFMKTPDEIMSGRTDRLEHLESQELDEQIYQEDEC
Chain of HSF1 (Q00613 whole entry): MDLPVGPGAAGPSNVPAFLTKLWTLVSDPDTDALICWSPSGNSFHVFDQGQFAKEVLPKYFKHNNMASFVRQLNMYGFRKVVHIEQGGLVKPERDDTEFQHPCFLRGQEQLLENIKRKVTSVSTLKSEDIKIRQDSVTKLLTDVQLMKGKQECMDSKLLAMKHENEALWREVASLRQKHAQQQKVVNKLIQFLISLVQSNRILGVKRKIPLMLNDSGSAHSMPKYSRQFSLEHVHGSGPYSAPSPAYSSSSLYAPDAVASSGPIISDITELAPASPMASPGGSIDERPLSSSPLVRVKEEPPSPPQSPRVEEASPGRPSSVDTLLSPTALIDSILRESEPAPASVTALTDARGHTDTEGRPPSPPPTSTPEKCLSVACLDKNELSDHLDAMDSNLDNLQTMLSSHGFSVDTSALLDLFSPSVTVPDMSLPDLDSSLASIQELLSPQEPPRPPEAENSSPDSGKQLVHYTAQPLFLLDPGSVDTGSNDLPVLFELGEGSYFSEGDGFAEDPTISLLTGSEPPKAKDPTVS
Chain of ETV1 (P50549 whole entry): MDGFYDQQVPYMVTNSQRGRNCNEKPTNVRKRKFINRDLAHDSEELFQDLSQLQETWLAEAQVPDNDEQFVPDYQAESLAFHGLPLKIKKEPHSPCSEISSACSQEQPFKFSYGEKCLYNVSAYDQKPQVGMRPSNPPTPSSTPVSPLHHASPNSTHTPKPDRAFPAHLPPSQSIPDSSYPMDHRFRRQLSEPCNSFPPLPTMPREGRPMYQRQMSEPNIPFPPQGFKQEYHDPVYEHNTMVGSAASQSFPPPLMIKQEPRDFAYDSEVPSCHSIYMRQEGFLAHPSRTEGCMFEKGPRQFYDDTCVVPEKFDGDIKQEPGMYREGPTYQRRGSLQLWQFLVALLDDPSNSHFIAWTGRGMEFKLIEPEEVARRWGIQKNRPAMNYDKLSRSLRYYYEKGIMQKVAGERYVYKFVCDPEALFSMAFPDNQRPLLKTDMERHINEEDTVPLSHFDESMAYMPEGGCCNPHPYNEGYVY

Consider CTTGCT, for which the binding signal in assay [1] was 1.25 fold enrichment (6-mer frequency, TF over GST control); in [2], 1.39 fold enrichment (6-mer frequency, TF over GST control); in assay [3], 1.24 fold enrichment (6-mer frequency, TF over GST control); in [4], 1.52 fold enrichment (6-mer frequency, TF over GST control); in assay [5], 1.35 fold enrichment (6-mer frequency, TF over GST control); in assay [6], 1.34 fold enrichment (6-mer frequency, TF over GST control). For the same sequence, the binding signal in assay [7] is 1.58 fold enrichment (6-mer frequency, TF over GST control); in assay [8], 1.52 fold enrichment (6-mer frequency, TF over GST control); in assay [9], 1.18 fold enrichment (6-mer frequency, TF over GST control); in assay [10], 1.36 fold enrichment (6-mer frequency, TF over GST control); in [11], 1.36 fold enrichment (6-mer frequency, TF over GST control); in [12], 1.37 fold enrichment (6-mer frequency, TF over GST control). The binding signal was 1.21 fold enrichment (6-mer frequency, TF over GST control) in assay [13]; 1.23 fold enrichment (6-mer frequency, TF over GST control) in assay [14]; 1.52 fold enrichment (6-mer frequency, TF over GST control) in [15]; 1.27 fold enrichment (6-mer frequency, TF over GST control) in assay [16]; 1.33 fold enrichment (6-mer frequency, TF over GST control) in [17]; 1.36 fold enrichment (6-mer frequency, TF over GST control) in [18].

Values taken from article PMC7862700, “An all-to-all approach to the identification of sequence-specific readers for epigenetic DNA modifications on cytosine”.
